Data from paper PMC7862700, “An all-to-all approach to the identification of sequence-specific readers for epigenetic DNA modifications on cytosine”.

Tests used:
Assay in all cases: DAPPL (digital affinity profiling via proximity ligation, sequencing); 10 mM Tris-HCl pH 7.5, 50 mM NaCl, 1 mM DTT, 4% glycerol, room temperature, 30 min; GST-TFs on glutathione beads, 16-mer random dsDNA library, 0.1% formaldehyde crosslink after washing; high values mean tight binding
FEV = biological target: T1, FEV (Homo sapiens, UniProt Q99581 1-238); conditions: protein: recombinant; tags: N-terminal GST; dsDNA, one strand shown
T1 sequence: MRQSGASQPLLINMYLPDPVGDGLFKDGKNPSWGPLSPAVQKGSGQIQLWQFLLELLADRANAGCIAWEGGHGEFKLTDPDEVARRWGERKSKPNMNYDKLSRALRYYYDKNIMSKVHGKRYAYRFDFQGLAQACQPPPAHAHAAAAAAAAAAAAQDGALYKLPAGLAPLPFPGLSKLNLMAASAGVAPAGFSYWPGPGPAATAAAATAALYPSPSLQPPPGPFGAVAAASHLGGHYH
Procedure, shortened: (§1)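 Human transcription factors fused to GST were expressed in yeast, captured on glutathione beads, given DNA barcodes and pooled with a GST-only negative control. Pools were incubated with 200 nmole of a 16-mer random double-stranded DNA library in Tris/NaCl/DTT/glycerol buffer at room temperature for 30 min. They were then washed, crosslinked with 0.1% formaldehyde, proximity-ligated (BsaI/T4 ligase, 1 h, 37 °C), PCR-amplified and sequenced on an Illumina NextSeq500. Binding signal is each 6-mer's read frequency for a factor divided by its frequency for the GST control.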

ETV5 = ETV5 (Homo sapiens, UniProt P41161 1-510); conditions: protein: recombinant; tags: N-terminal GST; dsDNA, one strand shown
Sequence of ETV5 (P41161 whole entry): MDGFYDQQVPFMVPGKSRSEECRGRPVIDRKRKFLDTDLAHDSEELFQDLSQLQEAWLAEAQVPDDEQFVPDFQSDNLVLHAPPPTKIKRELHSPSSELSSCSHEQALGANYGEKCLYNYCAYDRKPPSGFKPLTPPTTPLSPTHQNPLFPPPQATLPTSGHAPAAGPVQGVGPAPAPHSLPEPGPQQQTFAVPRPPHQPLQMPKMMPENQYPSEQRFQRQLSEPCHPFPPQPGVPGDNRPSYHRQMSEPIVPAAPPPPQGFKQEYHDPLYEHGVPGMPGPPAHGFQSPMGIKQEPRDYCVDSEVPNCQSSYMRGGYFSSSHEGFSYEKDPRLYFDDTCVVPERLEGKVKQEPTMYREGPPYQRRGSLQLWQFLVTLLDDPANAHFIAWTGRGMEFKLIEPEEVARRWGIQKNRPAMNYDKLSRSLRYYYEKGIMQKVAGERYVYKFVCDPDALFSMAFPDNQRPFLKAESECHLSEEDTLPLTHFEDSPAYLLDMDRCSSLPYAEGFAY
Procedure, shortened: as §1

HSF1 = HSF1 (Homo sapiens, UniProt Q00613 1-529); conditions: protein: recombinant; tags: N-terminal GST; chain copies: 3; dsDNA, one strand shown
Sequence of HSF1 (Q00613 whole entry): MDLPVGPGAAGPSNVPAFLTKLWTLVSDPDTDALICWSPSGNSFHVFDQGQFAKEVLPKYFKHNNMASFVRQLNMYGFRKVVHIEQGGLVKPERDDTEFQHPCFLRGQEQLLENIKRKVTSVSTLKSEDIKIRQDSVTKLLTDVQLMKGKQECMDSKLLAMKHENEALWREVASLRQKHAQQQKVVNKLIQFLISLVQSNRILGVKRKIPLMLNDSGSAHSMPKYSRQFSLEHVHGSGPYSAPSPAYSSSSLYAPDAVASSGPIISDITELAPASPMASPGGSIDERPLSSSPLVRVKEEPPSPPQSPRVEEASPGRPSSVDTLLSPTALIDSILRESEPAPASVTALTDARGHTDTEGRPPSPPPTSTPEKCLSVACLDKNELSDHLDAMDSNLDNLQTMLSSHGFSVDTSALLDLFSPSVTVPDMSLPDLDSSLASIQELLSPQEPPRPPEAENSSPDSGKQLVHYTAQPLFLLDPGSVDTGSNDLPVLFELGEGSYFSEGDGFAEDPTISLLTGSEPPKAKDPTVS
Procedure, shortened: as §1

SPIC = biological target: T2, SPIC (Homo sapiens, UniProt Q8N5J4 1-248); conditions: protein: recombinant; tags: N-terminal GST; dsDNA, one strand shown
T2 sequence: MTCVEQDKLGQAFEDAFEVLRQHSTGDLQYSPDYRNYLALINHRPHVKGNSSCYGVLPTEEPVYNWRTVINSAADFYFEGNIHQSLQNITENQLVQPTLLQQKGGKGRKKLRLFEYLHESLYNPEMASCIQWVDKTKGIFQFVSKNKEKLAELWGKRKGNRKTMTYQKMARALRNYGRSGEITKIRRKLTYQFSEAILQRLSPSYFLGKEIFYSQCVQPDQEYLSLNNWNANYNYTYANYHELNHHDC
Procedure, shortened: as §1

ELF4 = ELF4 (Homo sapiens, UniProt Q99607 1-663); conditions: protein: recombinant; tags: N-terminal GST; dsDNA, one strand shown
Sequence of ELF4 (Q99607 whole entry): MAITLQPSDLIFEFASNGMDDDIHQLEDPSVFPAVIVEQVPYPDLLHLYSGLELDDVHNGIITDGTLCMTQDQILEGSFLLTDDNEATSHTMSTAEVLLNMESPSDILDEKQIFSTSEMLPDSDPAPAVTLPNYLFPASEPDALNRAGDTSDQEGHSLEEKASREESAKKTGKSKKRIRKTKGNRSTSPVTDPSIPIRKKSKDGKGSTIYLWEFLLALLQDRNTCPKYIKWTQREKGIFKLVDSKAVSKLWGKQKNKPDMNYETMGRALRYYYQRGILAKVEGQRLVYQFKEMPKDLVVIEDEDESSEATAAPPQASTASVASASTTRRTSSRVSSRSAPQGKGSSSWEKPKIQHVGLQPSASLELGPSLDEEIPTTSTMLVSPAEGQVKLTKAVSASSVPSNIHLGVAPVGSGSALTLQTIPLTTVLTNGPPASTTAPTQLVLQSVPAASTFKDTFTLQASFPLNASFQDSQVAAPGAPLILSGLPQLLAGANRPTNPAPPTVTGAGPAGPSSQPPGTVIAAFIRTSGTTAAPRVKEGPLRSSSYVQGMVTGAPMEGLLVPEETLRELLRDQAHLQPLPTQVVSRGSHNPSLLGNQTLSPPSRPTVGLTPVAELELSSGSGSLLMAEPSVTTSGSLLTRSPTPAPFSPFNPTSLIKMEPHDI
Procedure, shortened: as §1

ELK4 = biological target: T3, ELK4 (Homo sapiens, UniProt P28324-2 1-405); conditions: protein: recombinant; tags: N-terminal GST; dsDNA, one strand shown
T3 sequence: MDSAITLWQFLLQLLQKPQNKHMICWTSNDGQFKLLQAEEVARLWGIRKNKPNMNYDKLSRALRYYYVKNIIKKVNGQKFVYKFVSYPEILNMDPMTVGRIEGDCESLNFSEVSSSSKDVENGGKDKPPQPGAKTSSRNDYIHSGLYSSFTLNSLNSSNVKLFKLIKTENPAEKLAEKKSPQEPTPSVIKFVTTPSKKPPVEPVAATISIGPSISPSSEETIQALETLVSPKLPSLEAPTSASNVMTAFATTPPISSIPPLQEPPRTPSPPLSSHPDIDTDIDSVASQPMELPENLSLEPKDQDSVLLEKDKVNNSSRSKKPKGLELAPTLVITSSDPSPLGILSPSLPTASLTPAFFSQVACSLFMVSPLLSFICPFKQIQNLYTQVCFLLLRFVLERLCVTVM
Procedure, shortened: as §1

ETV2 = biological target: T4, ETV2 (Homo sapiens, UniProt O00321 1-342); conditions: protein: recombinant; tags: N-terminal GST; dsDNA, one strand shown
T4 sequence: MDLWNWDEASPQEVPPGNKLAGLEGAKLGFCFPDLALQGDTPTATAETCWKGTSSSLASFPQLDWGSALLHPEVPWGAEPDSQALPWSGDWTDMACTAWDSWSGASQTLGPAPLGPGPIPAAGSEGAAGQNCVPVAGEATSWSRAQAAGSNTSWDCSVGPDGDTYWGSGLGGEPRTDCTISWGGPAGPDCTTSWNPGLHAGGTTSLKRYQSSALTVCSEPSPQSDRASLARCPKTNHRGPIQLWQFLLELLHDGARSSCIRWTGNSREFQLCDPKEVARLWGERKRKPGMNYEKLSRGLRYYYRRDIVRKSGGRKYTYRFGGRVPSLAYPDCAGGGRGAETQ
Procedure, shortened: as §1

ELF3 = biological target: T5, ELF3 (Homo sapiens, UniProt P78545 1-371); conditions: protein: recombinant; tags: N-terminal GST; dsDNA, one strand shown
T5 sequence: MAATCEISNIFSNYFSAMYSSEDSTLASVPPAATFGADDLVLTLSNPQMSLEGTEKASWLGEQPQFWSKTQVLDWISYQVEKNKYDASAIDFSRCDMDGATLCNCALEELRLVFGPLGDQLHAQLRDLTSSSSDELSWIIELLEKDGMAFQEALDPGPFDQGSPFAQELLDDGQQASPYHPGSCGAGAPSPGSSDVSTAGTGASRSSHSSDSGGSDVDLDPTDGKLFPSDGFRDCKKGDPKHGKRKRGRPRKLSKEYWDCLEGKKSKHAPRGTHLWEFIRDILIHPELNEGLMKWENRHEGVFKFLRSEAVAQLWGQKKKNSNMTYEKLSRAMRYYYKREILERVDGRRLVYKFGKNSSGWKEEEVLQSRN
Procedure, shortened: as §1

CRX = CRX (Homo sapiens, UniProt O43186 1-299); conditions: protein: recombinant; tags: N-terminal GST; dsDNA, one strand shown
Sequence of CRX (O43186 whole entry): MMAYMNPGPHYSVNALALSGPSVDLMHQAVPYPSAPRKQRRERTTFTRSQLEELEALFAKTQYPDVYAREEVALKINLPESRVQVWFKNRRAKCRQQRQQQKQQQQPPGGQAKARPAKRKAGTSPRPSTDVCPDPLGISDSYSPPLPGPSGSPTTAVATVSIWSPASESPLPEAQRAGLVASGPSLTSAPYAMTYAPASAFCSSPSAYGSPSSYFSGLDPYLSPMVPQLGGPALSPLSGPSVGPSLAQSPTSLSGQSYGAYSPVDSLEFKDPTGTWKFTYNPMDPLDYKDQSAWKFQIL
Procedure, shortened: as §1

**Q.** Which binding signal (FEV) does the source give for TCCTTG here?
**A.** 1.21 fold enrichment (6-mer frequency, TF over GST control)

**Q.** And the binding signal (ETV5)?
**A.** 1.22 fold enrichment (6-mer frequency, TF over GST control)

**Q.** And the binding signal (HSF1)?
**A.** 1.15 fold enrichment (6-mer frequency, TF over GST control)

**Q.** What about the binding signal (SPIC) of the same sequence?
**A.** 1.23 fold enrichment (6-mer frequency, TF over GST control)

**Q.** And the binding signal (ELF4)?
**A.** 1.27 fold enrichment (6-mer frequency, TF over GST control)

**Q.** And the binding signal (ELK4)?
**A.** 1.41 fold enrichment (6-mer frequency, TF over GST control)

**Q.** What about the binding signal (ETV2) of the same sequence?
**A.** 1 fold enrichment (6-mer frequency, TF over GST control)

**Q.** And the binding signal (ELF3)?
**A.** 1.31 fold enrichment (6-mer frequency, TF over GST control)

**Q.** What about the binding signal (CRX) of the same sequence?
**A.** 1.11 fold enrichment (6-mer frequency, TF over GST control)
